According to PubChem BioAssay (NCI):
The panel holds about 79,000 compounds, 15% with a hit somewhere; the sample as a whole holds those more often. Active and inactive are the calls of the source. No stated cut-off is given here; in the data, active means growth inhibition above about 70%; inactive means the rest.

experiment: NCI Yeast Anticancer Drug Screen. Data for the cln2 rad14 strain (AID 165);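 further: 0% = growth equal to vehicle treated cultures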; settings: S. cerevisiae cln2 rad14 strain, at 5.0 µM (retest, dose inferred, filed as 0.5), stronger effect = higher value
In short: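 The screen exposed genetically defined yeast (cln2 rad14) to test compounds and scored growth inhibition relative to vehicle-treated controls.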

Row | Structure (SMILES) | growth inhibition
1 | N#Cc1c(SCc2ccc(Cl)cc2)nsc1Nc1ccc(Cl)cc1 | 87% (active)
2 | CC(CO)(Nc1ccc([N+](=O)[O-])cc1[N+](=O)[O-])C(=O)O (stereo not given) | 1% (inactive)
3 | O=[N+]([O-])/C(C(Cl)=C(Cl)Cl)=C(/Nc1ccccc1)Sc1ccccc1 | 49% (inactive)
4 | CC(SCc1ccccc1)C(=O)O (stereo not given) | 9% (inactive)
5 | O=C1C2(Cl)C(Cl)=C(Cl)C1(Cl)C1(Cl)C(Cl)=C(Cl)C(=O)C21Cl (stereo not given) | 19% (inactive)
6 | O=C(CNC(=O)c1ccccc1)Oc1c(Cl)c(Cl)c(Cl)c(Cl)c1Cl | 7% (inactive)
7 | CN(C)c1nc(NNS(=O)(=O)c2ccc(N)cc2)nc(N(C)C)n1 | 2% (inactive)
8 | CC1(C(Cl)(Cl)Cl)C=CC(O)(C#CC2(O)C=CC(C)(C(Cl)(Cl)Cl)C=C2)C=C1 (stereo not given) | 87% (active)
9 | COCCN1C(=O)C2c3[nH]c4ccccc4c3C3CCC(C(C)(C)C)CC3C2C1=O (stereo not given) | -21% (inactive)
10 | Cc1nc(N)sc1N=Nc1cccc(Cl)c1Cl | 0% (inactive)
11 | ClC1=C(Cl)C2c3ccccc3C1c1ccccc12 | -4% (inactive)
12 | C=C/C=C/CC=C | -45% (inactive)
13 | C/C(=N\NC(=S)NCc1ccccc1)c1nccnc1C | 35% (inactive)
14 | COC(=O)c1cc(OC)c(OC)c(OC)c1 | 2% (inactive)
15 | Nc1nc2c(ccc3ccccc32)s1 | 14% (inactive)
16 | N=C(N)c1ccc(N=Nc2cc(/C=C/c3ccccc3)ccc2O)cc1 | 3% (inactive)
17 | O=C1NC(=O)N(c2ccc([N+](=O)[O-])cc2)C1=O | 9% (inactive)
18 | O=C(Nc1cc(Cl)cc(Cl)c1)OCCCl | 24% (inactive)
19 | Cc1[nH]nc(-c2ccon2)c1N=O | 22% (inactive)
20 | O=C(O)CCC(=O)c1ccc(C2CCCC2)c2ccccc12 | -17% (inactive)

Row | Structure (SMILES) | growth inhibition
21 | CC12CC(Br)(Br)C(=O)C3C1CCCC32 | 49% (inactive)
22 | O=[N+]([O-])c1ccc(NSc2ccccc2)cc1 | 21% (inactive)
23 | CCC1CCC(CC)C1=O (stereo not given) | -2% (inactive)
24 | Cc1cc(C(C)(CC(C)C)c2ccc(O)c(C)c2)ccc1O | 68% (inactive)
25 | N#CC1C(=O)SC2c3ccccc3C(=O)c3ccccc3C12 (stereo not given) | 6% (inactive)
26 | COc1ccc(C2C3=C(CCCC3=O)Oc3cc4c(cc32)OCO4)cc1 (stereo not given) | 22% (inactive)
27 | CCC(c1cccc(O)c1)C(CC)c1cccc(O)c1 (stereo not given) | 50% (inactive)
28 | CCCCCCCCCCCC1C(C#N)C(=O)NC(=O)C1C#N (stereo not given) | 73% (active)
29 | O=C(NNC(=O)c1cccc(C(=O)NNC(=O)c2ccc(Cl)c(Cl)c2)n1)c1ccc(Cl)c(Cl)c1 | 54% (inactive)
30 | CCOC(=O)CCC(NC(=O)c1ccc(NC(OC)c2nc3cc(C(F)(F)F)ccc3nc2-c2ccccc2)cc1)C(=O)OCC (stereo not given) | 80% (active)
31 | CCOC(=O)c1c(C)[nH]c(CO)c1C | 4% (inactive)
32 | S=C(NC(=S)Nc1ccc(Cl)cc1)Nc1ccc(Cl)cc1 | -9% (inactive)
33 | O=S(=O)(c1ccc(OCC(O)COc2ccc(S(=O)(=O)c3ccc(OCC4CO4)cc3)cc2)cc1)c1ccc(OCC2CO2)cc1 (stereo not given) | 3% (inactive)
34 | C=C(C)C(=O)OC1CC2=CC(CC3(C)OC3C3OC(=O)C(=C)C13)OC2=O (stereo not given) | 8% (inactive)
35 | c1ccc2c(c1)C[n+]1ccc3ccccc3c1-c1c3ccccc3cc[n+]1C2 | 1% (inactive)
36 | CCN(CC)CCOC(=O)Cc1cccc2c(=O)cc(-c3cccs3)oc12 | 17% (inactive)
37 | C=C1C(=O)OC2C/C(C)=C/CC/C(C)=C/CCC3(COC(C)=O)OC3CC12 (stereo not given) | 1% (inactive)
38 | CN1C=CC(C(O)(c2ccccc2)c2ccccc2)CC1 (stereo not given) | -5% (inactive)
39 | OCc1cccc2c1Oc1ccccc1S2 | -5% (inactive)
40 | COC(=O)c1[nH]c(=O)c(C#N)c(C(=O)OC)c1C(=O)c1ccc(Cl)c(Cl)c1 | 3% (inactive)
